In the supplement of paper PMC10849652:
About 8,800 targets were measured; listed, in parts, are those with a hit and a random draw of the rest. About 0.5% of all pairs of compound and target were hits.

Experiments:
Experiment in all cases: log2 fold change, soluble protein after heating vs DMSO (PISA); higher = thermal stabilisation; K562 lysate, 10 uM; active = over 0.2 and 3.5 SD of the protein, either way, in both replicates (recomputed)
vemurafenib = compound: CCCS(=O)(=O)Nc1ccc(F)c(C(=O)c2c[nH]c3ncc(-c4ccc(Cl)cc4)cc23)c1F [vemurafenib]
In short: (§1)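 Dounce homogenisation of K562 pellets in PBS pH 7.4 with 1 mM MgCl2 produced a crude extract, used at 1 mg/mL protein. Exposure to 10 μM compound lasted 30 min, and aliquots were then heated for 3 min across 48°C-58°C, pooled and brought to 0.5% NP-40 at 4°C. The supernatant after 21,000xg for 90 min was quantified by TMTpro 16plex LC-MS/MS with channel sums equalised. Duplicate values are given as log-two fold change in thermal stability relative to solvent controls.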

[1] = compound: CCCS(=O)(=O)Nc1ccc(F)c(C(=O)c2c[nH]c3ncc(Cl)cc23)c1F
In short: as §1

barasertib = compound: CCN(CCCOc1ccc2c(Nc3cc(CC(=O)Nc4cccc(F)c4)[nH]n3)ncnc2c1)CCOP(=O)(O)O [barasertib]
In short: as §1

[2] = compound: CC[C@@H]1C(=O)N(C)c2cnc(Nc3ccc(C(=O)NC4CCN(C)CC4)cc3OC)nc2N1C1CCCC1
In short: as §1

volasertib = compound: CC[C@@H]1C(=O)N(C)c2cnc(Nc3ccc(C(=O)N[C@H]4CC[C@H](N5CCN(CC6CC6)CC5)CC4)cc3OC)nc2N1C(C)C [volasertib]
In short: as §1

[3] = compound: CCn1c(C(=O)N(C2CC2)C2CC2)cc2c3c(ncn3C)c(Nc3cc(C)n(C)n3)nc21
In short: as §1

[4] = compound: CCn1cc(-c2ccnc3[nH]c(-c4cccc(CN(C)C)c4)cc23)c(-c2ccc(NC(=O)N(C)C)cc2)n1
In short: as §1

[5] = compound: CN1CCC(CNc2ccc3ncc(-c4cccc(OC(F)(F)F)c4)n3n2)CC1
In short: as §1

saracatinib = compound: CN1CCN(CCOc2cc(OC3CCOCC3)c3c(Nc4c(Cl)ccc5c4OCO5)ncnc3c2)CC1 [saracatinib]
In short: as §1

sotrastaurin = compound: CN1CCN(c2nc(C3=C(c4c[nH]c5ccccc45)C(=O)NC3=O)c3ccccc3n2)CC1 [sotrastaurin]
In short: as §1

Measured: log2 fold change

C18orf25 (UniProt Q96B23)
Sequence of UniProt Q96B23 (Q96B23 whole entry, looked up): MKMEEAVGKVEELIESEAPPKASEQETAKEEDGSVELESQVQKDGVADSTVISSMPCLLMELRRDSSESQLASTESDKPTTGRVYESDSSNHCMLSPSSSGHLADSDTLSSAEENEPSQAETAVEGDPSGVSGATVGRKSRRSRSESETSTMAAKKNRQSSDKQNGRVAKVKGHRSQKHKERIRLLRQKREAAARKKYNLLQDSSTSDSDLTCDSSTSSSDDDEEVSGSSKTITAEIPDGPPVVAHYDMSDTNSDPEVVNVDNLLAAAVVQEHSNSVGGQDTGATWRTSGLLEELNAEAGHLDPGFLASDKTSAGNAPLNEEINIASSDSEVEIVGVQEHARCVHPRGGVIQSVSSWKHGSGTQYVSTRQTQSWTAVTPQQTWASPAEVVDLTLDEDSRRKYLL
inactive: vemurafenib -0.014 | [1] 0.014 | barasertib 0.004 | [2] 0.1 | volasertib -0.013 | [3] -0.059 | [4] -0.035 | [5] 0.015 | saracatinib -0.032 | sotrastaurin 0.009

CDK5RAP3 isoform 4 (UniProt Q96JB5)
Sequence of UniProt Q96JB5 (Q96JB5 whole entry, looked up): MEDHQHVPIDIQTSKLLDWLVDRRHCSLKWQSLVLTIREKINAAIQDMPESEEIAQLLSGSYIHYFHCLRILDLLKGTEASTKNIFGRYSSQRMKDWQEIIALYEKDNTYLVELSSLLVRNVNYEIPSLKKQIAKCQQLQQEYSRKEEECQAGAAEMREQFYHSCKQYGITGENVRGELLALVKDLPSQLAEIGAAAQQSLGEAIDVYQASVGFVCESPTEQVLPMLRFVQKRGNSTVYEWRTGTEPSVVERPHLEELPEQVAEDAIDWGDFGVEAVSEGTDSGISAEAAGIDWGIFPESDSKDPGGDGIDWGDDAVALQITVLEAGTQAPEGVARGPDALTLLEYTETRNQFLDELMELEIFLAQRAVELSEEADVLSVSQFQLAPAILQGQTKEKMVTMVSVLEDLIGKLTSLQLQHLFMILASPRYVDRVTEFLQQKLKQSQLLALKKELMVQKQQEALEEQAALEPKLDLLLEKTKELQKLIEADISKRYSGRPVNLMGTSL
active: [4] -0.313
inactive: vemurafenib 0.023 | [1] 0.013 | barasertib 0.022 | [2] -0.008 | volasertib -0.051 | [3] 0.029 | [5] 0.216 | saracatinib -0.002 | sotrastaurin -0.021

BTRC (UniProt Q9Y297)
Sequence of UniProt Q9Y297 (Q9Y297 whole entry, looked up): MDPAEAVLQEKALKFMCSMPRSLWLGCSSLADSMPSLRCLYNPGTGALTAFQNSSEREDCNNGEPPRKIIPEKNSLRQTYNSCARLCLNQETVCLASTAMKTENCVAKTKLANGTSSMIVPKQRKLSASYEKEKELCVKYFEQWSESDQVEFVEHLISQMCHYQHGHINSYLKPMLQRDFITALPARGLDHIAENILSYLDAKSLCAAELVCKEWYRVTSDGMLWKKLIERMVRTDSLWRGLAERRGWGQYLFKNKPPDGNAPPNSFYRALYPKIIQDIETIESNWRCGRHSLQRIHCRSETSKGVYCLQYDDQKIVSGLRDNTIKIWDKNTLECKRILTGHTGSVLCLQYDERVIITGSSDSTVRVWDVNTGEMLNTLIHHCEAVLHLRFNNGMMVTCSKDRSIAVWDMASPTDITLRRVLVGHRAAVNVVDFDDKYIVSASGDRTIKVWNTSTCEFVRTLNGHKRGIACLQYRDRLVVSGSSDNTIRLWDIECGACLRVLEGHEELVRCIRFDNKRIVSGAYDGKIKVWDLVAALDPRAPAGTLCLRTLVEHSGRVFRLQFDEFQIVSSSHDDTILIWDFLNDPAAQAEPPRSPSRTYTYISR
inactive: vemurafenib -0.002 | [1] 0.023 | barasertib 0.052 | [2] 0.076 | volasertib -0.041 | [3] -0.088 | [4] 0.073 | [5] 0.067

C3 (UniProt P01024)
Sequence of UniProt P01024 (P01024 whole entry, looked up): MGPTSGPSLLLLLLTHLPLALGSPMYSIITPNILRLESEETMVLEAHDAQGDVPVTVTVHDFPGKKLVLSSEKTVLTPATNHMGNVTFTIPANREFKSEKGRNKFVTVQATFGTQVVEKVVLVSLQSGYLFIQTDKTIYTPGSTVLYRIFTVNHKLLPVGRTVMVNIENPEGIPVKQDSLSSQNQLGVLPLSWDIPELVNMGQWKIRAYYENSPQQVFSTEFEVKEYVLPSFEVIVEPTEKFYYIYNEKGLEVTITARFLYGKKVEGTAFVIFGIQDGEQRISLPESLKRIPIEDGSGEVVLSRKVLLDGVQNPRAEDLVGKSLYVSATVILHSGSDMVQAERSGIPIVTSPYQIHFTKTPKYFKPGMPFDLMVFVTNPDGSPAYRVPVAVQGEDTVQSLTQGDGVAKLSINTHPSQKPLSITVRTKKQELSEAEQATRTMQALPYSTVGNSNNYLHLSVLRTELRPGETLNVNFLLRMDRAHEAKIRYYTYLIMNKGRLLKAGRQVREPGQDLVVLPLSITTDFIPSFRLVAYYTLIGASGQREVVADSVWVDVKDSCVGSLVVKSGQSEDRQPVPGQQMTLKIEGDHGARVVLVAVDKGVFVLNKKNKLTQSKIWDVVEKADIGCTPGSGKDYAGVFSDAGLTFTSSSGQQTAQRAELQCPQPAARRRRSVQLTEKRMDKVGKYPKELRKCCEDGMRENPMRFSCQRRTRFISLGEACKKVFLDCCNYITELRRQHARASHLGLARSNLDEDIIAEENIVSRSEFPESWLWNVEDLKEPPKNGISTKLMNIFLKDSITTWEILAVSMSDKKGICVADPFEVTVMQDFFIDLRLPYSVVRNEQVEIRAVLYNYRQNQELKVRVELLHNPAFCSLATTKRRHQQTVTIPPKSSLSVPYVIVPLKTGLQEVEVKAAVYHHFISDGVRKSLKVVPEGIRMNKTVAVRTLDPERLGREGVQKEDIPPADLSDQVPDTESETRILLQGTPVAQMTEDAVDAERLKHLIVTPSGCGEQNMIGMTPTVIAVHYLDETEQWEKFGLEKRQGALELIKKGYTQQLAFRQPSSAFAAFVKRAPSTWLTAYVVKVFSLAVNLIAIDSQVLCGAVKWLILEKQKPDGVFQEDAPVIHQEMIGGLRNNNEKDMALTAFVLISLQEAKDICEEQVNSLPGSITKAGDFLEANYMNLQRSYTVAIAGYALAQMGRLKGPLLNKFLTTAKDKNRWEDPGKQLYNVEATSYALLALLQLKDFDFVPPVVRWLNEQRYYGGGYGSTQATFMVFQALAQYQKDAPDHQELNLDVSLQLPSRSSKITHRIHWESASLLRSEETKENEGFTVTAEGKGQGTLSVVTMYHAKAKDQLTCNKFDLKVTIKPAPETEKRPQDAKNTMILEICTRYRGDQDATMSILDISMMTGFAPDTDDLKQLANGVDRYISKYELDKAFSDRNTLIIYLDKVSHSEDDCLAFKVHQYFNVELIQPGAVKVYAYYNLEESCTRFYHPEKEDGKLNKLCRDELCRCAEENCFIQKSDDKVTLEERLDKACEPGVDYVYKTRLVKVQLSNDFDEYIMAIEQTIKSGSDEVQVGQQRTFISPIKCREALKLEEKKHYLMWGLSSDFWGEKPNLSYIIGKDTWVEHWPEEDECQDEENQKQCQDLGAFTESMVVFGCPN
inactive: vemurafenib -0.02 | [1] 0.042 | barasertib 0.059 | [2] 0.07 | volasertib 0.009 | [3] -0.096 | [4] -0.134 | [5] 0.039 | saracatinib 0.001 | sotrastaurin 0.014

CCDC22 (UniProt O60826)
Sequence of UniProt O60826 (O60826 whole entry, looked up): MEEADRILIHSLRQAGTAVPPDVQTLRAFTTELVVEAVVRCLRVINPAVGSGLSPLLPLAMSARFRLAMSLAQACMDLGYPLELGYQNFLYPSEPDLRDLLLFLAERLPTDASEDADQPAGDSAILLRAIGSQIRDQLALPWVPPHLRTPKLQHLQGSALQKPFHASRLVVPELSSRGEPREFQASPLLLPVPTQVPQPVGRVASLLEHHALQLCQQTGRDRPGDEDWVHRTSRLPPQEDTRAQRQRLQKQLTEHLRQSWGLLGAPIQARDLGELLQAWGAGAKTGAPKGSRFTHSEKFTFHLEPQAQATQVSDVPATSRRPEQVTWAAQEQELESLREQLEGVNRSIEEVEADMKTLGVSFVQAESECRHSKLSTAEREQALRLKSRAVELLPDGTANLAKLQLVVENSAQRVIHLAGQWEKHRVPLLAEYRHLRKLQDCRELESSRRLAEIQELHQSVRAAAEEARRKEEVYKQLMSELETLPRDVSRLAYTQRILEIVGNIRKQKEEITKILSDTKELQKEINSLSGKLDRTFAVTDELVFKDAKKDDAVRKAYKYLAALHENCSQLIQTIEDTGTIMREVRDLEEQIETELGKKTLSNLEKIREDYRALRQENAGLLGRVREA
inactive: vemurafenib -0.054 | [1] 0.026 | barasertib 0.052 | [2] -0.053 | volasertib -0.013 | [3] 0.026 | [4] -0.027 | [5] -0.01 | saracatinib 0.01 | sotrastaurin 0.028

CARHSP1 (UniProt Q9Y2V2)
Sequence of UniProt Q9Y2V2 (Q9Y2V2 whole entry, looked up): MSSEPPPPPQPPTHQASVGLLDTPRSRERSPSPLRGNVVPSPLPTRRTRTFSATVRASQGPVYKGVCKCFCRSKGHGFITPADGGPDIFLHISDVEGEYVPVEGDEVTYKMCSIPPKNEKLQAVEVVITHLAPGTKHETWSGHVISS
inactive: vemurafenib 0.032 | [1] -0.015 | barasertib 0.024 | [2] 0.033 | volasertib -0.024 | [3] -0.061 | [4] -0.02 | [5] 0.044 | saracatinib 0 | sotrastaurin -0.042

CENPQ (UniProt Q7L2Z9)
Sequence of UniProt Q7L2Z9 (Q7L2Z9 whole entry, looked up): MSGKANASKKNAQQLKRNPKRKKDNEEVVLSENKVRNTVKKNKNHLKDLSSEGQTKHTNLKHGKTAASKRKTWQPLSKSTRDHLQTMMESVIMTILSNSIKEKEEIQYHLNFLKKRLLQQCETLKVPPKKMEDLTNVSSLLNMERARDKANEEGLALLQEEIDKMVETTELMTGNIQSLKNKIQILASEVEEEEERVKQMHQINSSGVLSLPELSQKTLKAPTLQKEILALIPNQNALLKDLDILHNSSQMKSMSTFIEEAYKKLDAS
inactive: vemurafenib 0.069 | [1] -0.167 | barasertib 0.038 | [2] -0.023 | volasertib -0.115 | [3] -0.084 | [5] 0.095 | saracatinib 0.033 | sotrastaurin 0.023
active: [4] -0.44

CDK5RAP2 (UniProt Q96SN8)
inactive: vemurafenib -0.023 | [1] -0.186 | barasertib 0.071 | [2] 0.029 | volasertib -0.3 | [3] 0.001 | [4] 0.016 | [5] -0.067 | saracatinib 0.027 | sotrastaurin -0.008

ATG4B (UniProt Q9Y4P1)
inactive: vemurafenib 0.036 | [1] 0.04 | barasertib 0.047 | [2] 0.012 | volasertib -0.05 | [3] 0.008 | [4] 0.148 | [5] -0.105 | saracatinib 0.043 | sotrastaurin 0.039

CES2 isoform 4 (UniProt O00748)
Sequence of UniProt O00748 (O00748 whole entry, looked up): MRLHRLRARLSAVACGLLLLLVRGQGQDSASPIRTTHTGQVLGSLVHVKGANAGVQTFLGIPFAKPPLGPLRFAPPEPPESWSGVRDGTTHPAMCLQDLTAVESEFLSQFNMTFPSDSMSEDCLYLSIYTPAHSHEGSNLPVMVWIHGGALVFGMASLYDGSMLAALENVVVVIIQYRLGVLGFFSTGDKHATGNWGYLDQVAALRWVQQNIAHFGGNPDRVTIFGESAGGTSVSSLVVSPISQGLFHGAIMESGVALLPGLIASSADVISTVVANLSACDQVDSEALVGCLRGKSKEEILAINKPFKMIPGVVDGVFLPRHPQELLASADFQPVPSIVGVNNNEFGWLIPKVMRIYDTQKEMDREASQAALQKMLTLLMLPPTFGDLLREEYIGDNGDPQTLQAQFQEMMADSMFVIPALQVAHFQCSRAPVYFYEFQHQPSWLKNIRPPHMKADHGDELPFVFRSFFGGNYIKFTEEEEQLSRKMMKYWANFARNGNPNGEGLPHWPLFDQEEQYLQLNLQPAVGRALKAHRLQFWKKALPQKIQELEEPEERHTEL
inactive: vemurafenib 0.03 | [1] -0.024 | barasertib -0.052 | [2] -0.012 | volasertib 0.004 | [3] -0.046 | [4] 0.002 | [5] 0.034 | saracatinib -0.001 | sotrastaurin -0.017

CDC16 (UniProt Q13042)
inactive: vemurafenib -0.042 | [1] 0.001 | barasertib -0.018 | [2] -0.074 | volasertib -0.063 | [3] 0.043 | [4] 0.046 | [5] -0.041 | saracatinib -0.005 | sotrastaurin 0.02

CBFA2T3 (UniProt O75081)
inactive: vemurafenib -0.043 | [1] 0.018 | barasertib -0.055 | [2] 0.003 | volasertib -0.02 | [3] -0.007 | [4] -0.023 | [5] -0.018 | saracatinib 0.021 | sotrastaurin 0.015

CDK13 (UniProt Q14004)
inactive: vemurafenib -0.124 | [1] -0.031 | barasertib -0.061 | [2] 0.002 | volasertib -0.123 | [3] 0.106 | [4] -0.09 | [5] 0.04 | saracatinib 0.074 | sotrastaurin -0.036

C8orf37 (UniProt Q96NL8)
Sequence of UniProt Q96NL8 (Q96NL8 whole entry, looked up): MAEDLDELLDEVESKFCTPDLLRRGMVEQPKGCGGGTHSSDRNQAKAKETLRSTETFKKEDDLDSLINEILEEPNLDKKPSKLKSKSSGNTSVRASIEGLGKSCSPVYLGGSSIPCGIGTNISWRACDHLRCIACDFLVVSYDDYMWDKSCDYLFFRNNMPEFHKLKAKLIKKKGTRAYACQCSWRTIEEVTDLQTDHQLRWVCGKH
inactive: vemurafenib 0.081 | [1] -0.061 | barasertib -0.062 | [2] 0.058 | volasertib -0.043 | [3] -0.075 | [4] 0.225 | [5] 0.166 | saracatinib -0.06 | sotrastaurin 0.072

CDK16 isoform 2 (UniProt Q00536)
inactive: vemurafenib 0.03 | [1] 0.075 | barasertib 0.007 | [2] -0.006 | volasertib -0.175 | [3] -0.03 | [4] -0.027 | [5] 0.083 | saracatinib 0.03 | sotrastaurin 0.236
